Test results from PubChem BioAssay AID489043 (National Center for Advancing Translational Sciences (NCATS), 2010).
Results filed as inconclusive are left out. Activity calls are given as the source filed them. Calls come from the whole dose curve; as a rule, active = well fitted activation curve with a large enough effect; inconclusive = small, poorly fitted or top-dose-only effect; inactive = flat fitted curve, though single readings scatter.

target: Relaxin receptor 2 (Homo sapiens) (UniProt Q8WXD0); assay: qHTS Assay for Agonists of the Relaxin Receptor RXFP1: RXFP2 Hit Validation; conditions: HEK293 RXFP2 cAMP TR-FRET, 30 min; series mostly up to 115 µM; activation: at the top concentration; note: nearly all actives have a fitted effect of over 65% in size
Sequence (Q8WXD0 whole entry, looked up): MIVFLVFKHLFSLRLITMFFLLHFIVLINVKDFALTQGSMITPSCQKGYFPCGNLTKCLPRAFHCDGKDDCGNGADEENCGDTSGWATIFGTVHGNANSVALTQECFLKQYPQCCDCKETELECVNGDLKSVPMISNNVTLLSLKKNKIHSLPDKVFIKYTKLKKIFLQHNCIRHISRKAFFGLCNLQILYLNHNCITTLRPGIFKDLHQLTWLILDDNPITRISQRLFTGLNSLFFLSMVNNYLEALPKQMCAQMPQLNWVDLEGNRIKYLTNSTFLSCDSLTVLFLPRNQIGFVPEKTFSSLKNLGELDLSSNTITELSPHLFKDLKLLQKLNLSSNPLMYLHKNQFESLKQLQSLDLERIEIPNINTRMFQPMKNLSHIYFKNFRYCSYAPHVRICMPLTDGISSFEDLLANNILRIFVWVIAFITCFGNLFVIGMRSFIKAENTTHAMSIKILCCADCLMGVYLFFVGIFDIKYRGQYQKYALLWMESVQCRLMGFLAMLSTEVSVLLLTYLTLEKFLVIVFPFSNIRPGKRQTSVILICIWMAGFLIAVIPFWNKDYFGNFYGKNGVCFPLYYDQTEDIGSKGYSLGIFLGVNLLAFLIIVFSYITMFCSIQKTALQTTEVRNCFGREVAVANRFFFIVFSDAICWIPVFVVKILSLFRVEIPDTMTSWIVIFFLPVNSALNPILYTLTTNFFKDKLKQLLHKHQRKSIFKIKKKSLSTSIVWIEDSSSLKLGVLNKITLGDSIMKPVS
From the text: NIH Chemical Genomics Center [NCGC] NIH Molecular Libraries Probe Production Centers Network [MLPCN] MLPCN Grant: R03 MH085705-01A1 Assay Submitter (PI): Alexander Agoulnik NCGC Assay Overview: The relaxin hormone is involved in the variety of biological functions in normal tissues and diseases. The role of relaxin is well-established in female reproduction and parturition, mammary gland and endometrial development, maintenance of myometrial quiescence during pregnancy. Relaxin signaling through its G protein-coupled receptor (GPCR) RXFP1 results in ECM remodeling through regulation of collagen deposition, cell invasiveness, proliferation and overall tissue homeostasis. […] Recombinant human relaxin (rhRlx) is currently being tested in clinical trials as a protective agent in congestive heart failure, in treating severe preeclampsia, and as an anti-fibrotic agent in systemic sclerosis. Upon relaxin binding RXFP1 activation leads to the activation of adenylate cyclase (AC) via Gs. cAMP will activate PKA, which phosphorylates many signaling proteins. Thus, detection of cAMP increase is an easy and reliable indication of relaxin receptor activation. To screen for agonists of the relaxin receptor, a HEK293T cell line stably transfected with RXFP1 was used. RXFP1 activation was assayed by changes in cAMP levels as detected with a time-resolved fluorescence energy transfer (TR-FRET) cAMP detection kit. This assay measures activation of a cell expressing RXFP2, another GPCR targeted by relaxin, to determine the selectivity of compounds for RXFP1.
NCGC Assay Protocol Summary: This is a cell-based assay for cAMP second messenger response to screen for agonists of the RXFP2 receptor. The assay was conducted in the presence of a PDE4 inhibitor (Ro 20174). The cells were lysed and the cAMP levels were measured with a TR-FRET cAMP kit. Presence of cAMP in the cell lysate disrupts binding between the cryptate-labeled anti-cAMP and d2-labeled cAMP pair, leading to a decrease in the TR-FRET signal. Data were normalized to the controls for basal activity (buffer only) and 100% activity (29 nM porcine relaxin). The EC50 values were determined from concentration-response data modeled with the standard Hill equation 1536-well assay protocol for the HEK293 RXFP2 cAMP assay: (1) Add 3 ul HEK293 RXFP2 cell culture. 2000 cells/well in DMEM/F12, 10% FBS, 1x Pen/Strep (dispensed offline with MultiDrop Combi). (2) Incubate 16-24 hr at 37C, 5% CO2. (3) Add 1 ul 400uM Ro20174 in DPBS, 0.05% BSA, 0.005% Tween 20. (3) Add 23 nl compounds in DMSO solution. Final concentration was 0.5 - 58 uM. (4) Incubate 30 min at 37C, 5% CO2. (5) Add 1 ul cAMP-d2 in lysis buffer (HTRF cAMP HiRange kit, CisBio). (6) Add 1 ul anti-cAMP antibody-cryptate in lysis buffer (HTRF cAMP HiRange kit, CisBio). (7) Incubate 30 min at room temperature. […] Keywords: relaxin, RXFP1, RXFP2, G-protein coupled receptor, cAMP, agonist, high throughput screening, MLSMR, MLSCN, NIH Roadmap, qHTS and NCGC
Potency is the fitted concentration of half-maximal effect.

activation, inactive:
c1ccc(-c2nnc(-c3ccccn3)c(-c3ccccn3)n2)nc1 -2.34%
CCOC(=O)CSc1nc(=O)n2cc(C)ccc2n1 21.2%
COC(=O)[C@@H]1C[C@@]2(O)[C@H](O)[C@H](O)[C@H](O)C[C@H]2N1Cc1cc(F)ccc1F 4.14%
O=C(Nc1ccccc1C(=O)N1CCOCC1)c1ccco1 0.881% [at 125 µM]
O=C(O)CCNc1ccc(NCCC(=O)O)c2c1C(=O)c1ccccc1C2=O 1.48%
CCN(CC)S(=O)(=O)c1ccc(N2CCOCC2)c(NC(=O)c2cc([N+](=O)[O-])ccc2Cl)c1 14%
COc1ccc(/C=C2/SC(=O)N(CCC(=O)Nc3ccc(C)cc3)C2=O)cc1OC -63.1%
CC(NC(=O)c1ccccc1NC(=O)c1ccco1)C(=O)O (stereo not given) 4.16% [at 125 µM]
NC(=O)c1ccccc1NC(=O)CC12CC3CC(CC(C3)C1)C2 -2.23% [at 125 µM]
CCN(CC)CCCCCC(=O)Nc1ccccc1C(=O)Nc1ccccc1 -1.53% [at 125 µM]
COc1ccc(/C=C2/SC(=O)N(CC(=O)Nc3cc(C)on3)C2=O)cc1OC -62%
CC(=O)C1C(c2ccccc2)c2c(noc2C)CC1(C)O (stereo not given) -5.3%
CC1C/C(=N\NC(N)=S)c2cc(Cl)ccc2S1 (stereo not given) 17.3%
CN(CC(=O)Nc1ccccc1Cl)C(=O)COC(=O)Cc1c(F)cccc1Cl 0.312% [at 44.7 µM]
Nc1c(S(=O)(=O)O)cc(NC(=O)c2ccccc2)c2c1C(=O)c1ccccc1C2=O -16.6%
CCn1c(=O)c2cc(C(=O)Nc3cccc(C(C)=O)c3)sc2c2ccccc21 13.5%
O=C(Nc1ccccc1C(=O)N1CCCCC1)c1ccco1 -0.174% [at 125 µM]
O=C(Nc1ccccc1C(=O)NCCN1CCOCC1)c1ccco1 4.33% [at 125 µM]
O=C(Nc1ccccc1)c1ccccc1NC(=O)C1CCCCC1 5.98% [at 125 µM]
O=C(Nc1ccccc1C(=O)Nc1ccccc1)c1ccco1 -8.2% [at 125 µM]
O=C(Nc1ccccc1C(=O)NC1CCCCC1)c1ccco1 15.2% [at 125 µM]
O=C(Nc1ccccc1C(=O)NCCc1ccc(O)cc1)c1ccco1 3.59% [at 125 µM]
N#C/C(=C/c1ccc(OCc2ccccc2)cc1)C(=O)NC1CCCCC1 12.7% [at 44.7 µM]
O=C(O)c1ccc(N=C2NC(=O)C(CO)(CO)S2)cc1 2.73% [at 44.7 µM]
CC(C(=O)Nc1cccnc1)n1cc([N+](=O)[O-])cn1 (stereo not given) 24%
O=C(Nc1ccccc1C(=O)NCc1ccc(Cl)cc1)c1ccco1 -1.91% [at 125 µM]

Potency, active:
O=C(O)c1cc(-c2ccc(Br)s2)nc2ccccc12 3.46 µM
CCN(CC)S(=O)(=O)c1ccc(C(=O)NCCN2C(=O)S/C(=C\c3cccnc3)C2=O)cc1 13.8 µM
O=S(=O)(c1cccc(-c2cn3cccnc3n2)c1)N1CCOCC1 34.6 µM
NC(=S)c1cc2ccc(O)cc2oc1=O 4.88 µM
COc1ccc(S(=O)(=O)N2CCOCC2)cc1NC(=O)CSc1nnc2ccccn12 6.15 µM
Cc1ccc(NC(=O)CCc2nnc3ccc(N4CCN(C)CC4)nn23)cc1F 38.9 µM
CCN(CC)S(=O)(=O)c1cccc(N=Nc2c(O)c3ccccc3oc2=O)c1 34.6 µM
CC(C)Oc1ccc(S(=O)(=O)N2CCOCC2)cc1NC(=O)c1cc([N+](=O)[O-])ccc1N1CCOCC1 29.8 µM
CCOC(=O)CNC(=O)CSc1nc2c(C)cccc2cc1CC 19.4 µM
Cc1cc(C)n2nc(C(=O)Nc3ccc4c(c3)OCCO4)nc2n1 6.9 µM
C=CCSc1nc2c(c(=O)[nH]1)C(C(C)C)C(C#N)=C(N)O2 (stereo not given) 43.6 µM
CCCn1c(SCC(=O)Nc2ccc(NC(C)=O)cc2)nc2c1c(=O)n(C)c(=O)n2C 34.6 µM
CCOc1ccc(NC(=O)CSc2ccc3nnc(-c4cccnc4)n3n2)cc1 34.6 µM
CCN1CCN(C(=O)CCc2nnc3ccc(N4CCC5(CC4)OCCO5)nn23)CC1 38.9 µM
